High-throughput results: PubChem, several laboratories
An excerpt weighted towards active compounds, which were near 3.2% of everything screened.
ANO1 block = inhibitors of mouse TMEM16A calcium-activated chloride channel | HEK293 TMEM16A/YFP iodide influx fluorescence, ionomycin | normalized B-score (activity score, 25-100; higher = stronger inhibition) at 10 µM | 1.2% of 310,000 active;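 active = ratio plate-corrected score three or more library SD toward inhibition, starting fluorescence score within five deviations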;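 note: score derived from kinetic fluorescence span divided by baseline fluorescence per well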
Target sequence (Q8BHY3 whole entry, looked up): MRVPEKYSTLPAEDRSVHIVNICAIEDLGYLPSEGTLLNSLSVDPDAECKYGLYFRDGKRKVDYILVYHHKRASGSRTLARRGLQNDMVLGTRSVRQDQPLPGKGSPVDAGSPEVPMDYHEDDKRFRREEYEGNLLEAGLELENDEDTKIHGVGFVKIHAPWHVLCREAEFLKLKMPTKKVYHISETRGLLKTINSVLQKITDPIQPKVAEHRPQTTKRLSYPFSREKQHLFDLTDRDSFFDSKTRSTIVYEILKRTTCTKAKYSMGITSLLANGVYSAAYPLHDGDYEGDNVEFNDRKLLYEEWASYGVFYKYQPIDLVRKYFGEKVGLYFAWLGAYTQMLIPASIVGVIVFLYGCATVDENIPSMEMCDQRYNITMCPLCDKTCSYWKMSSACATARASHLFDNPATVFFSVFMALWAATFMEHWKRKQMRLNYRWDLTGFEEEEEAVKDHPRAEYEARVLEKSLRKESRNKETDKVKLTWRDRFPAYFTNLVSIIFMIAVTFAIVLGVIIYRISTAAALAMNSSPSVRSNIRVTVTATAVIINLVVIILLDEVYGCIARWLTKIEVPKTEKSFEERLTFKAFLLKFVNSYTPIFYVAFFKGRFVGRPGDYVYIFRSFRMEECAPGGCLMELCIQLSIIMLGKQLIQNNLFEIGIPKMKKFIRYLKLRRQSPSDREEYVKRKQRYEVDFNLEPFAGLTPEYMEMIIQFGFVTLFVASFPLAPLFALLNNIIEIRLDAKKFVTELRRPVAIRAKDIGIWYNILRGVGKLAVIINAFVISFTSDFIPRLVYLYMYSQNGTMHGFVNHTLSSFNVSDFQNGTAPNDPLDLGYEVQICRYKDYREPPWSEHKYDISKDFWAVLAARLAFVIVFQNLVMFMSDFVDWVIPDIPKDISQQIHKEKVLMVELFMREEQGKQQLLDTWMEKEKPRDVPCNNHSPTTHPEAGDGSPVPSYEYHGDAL
Rce1 inhib = inhibitors of yeast Ras-converting enzyme; Q03530; yeast membranes, quenched prenylated peptide cleavage fluorescence; calls only; 0.27% of 290,000 active; AID 2563;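 active = fall in fluorescence gain of 50% or more versus controls, with final raw signal at or below 3038400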;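 note: plate controls were neutral control wells for no effect and wells lacking membranes for full effect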
CHT block = human CHT choline transport inhibition; Q9GZV3; B-score at 10 µM; 0.86% of 310,000 active; CHT-expressing cells, membrane potential dye, choline response; hits give low values;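 active = B-score over 3 SD under the library average, and starting fluorescence ratio not unusually high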;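 note: choline stimulus applied at its EC90 after an EC20 pre-addition; B-score computed on integrated fluorescence ratio after choline addition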
CHT PAM = human CHT allosteric activation | 0.49% of 310,000 active | B-score at 10 µM | Q9GZV3 | CHT-expressing cells, membrane potential dye, choline EC20; hits give high values; LV-AA mutant CHT in HEK293 cells;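 active = initial fluorescence not abnormally high and integrated response B-score, plate-corrected, over 3 SD above library mean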
TMEM16A act = mouse TMEM16A channel activation, primary screen; B-score at 10 µM; Q8BHY3; 0.3% of 340,000 active; HEK293 TMEM16A/YFP-H148Q/I152L, iodide quench fluorescence; hits give low values;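 active = fluorescence-ratio B-score plate-corrected deviation score at least 3 library SD below zero, with starting fluorescence score within 5 deviations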;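 note: channel opened by trigger with iodide after compound preincubation; score built on the fluorescence ratio of max minus min over baseline; more negative score means more quench and so TMEM16A activation or potentiation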
Kir21 inh = Kir2.1 (mouse) channel inhibition. P35561. HEK293-Kir2.1, FluxOR thallium flux fluorescence; hits give low values. B-score at 10 µM. 0.85% of 310,000 active. AID 1672;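 active = fluorescence ratio B-score at or below minus 3 SD of library scores, with starting-brightness B-score within 2 SD, cut at about -4.2 in these data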;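 note: channel flux triggered by added potassium and thallium sulfate stimulus; B-score of peak minus minimum fluorescence over baseline after thallium stimulus; more negative B-score means stronger Kir2.1 block with less thallium influx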
TMEM16A reconf = re-confirmation of mouse TMEM16A chloride channel inhibitors | inhibition, % at 10 µM | 39% of 2,300 active | HEK293 TMEM16A/YFP-H148Q, iodide quench fluorescence; ionomycin added to raise cell calcium | shares compounds with ANO1 block;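 active = mean duplicate percent inhibition, scaled so buffer wells are 0 and the reference blocker 100, over three buffer SD above buffer mean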
HEK293 Ca mobil = counter-screen for TMEM16A inhibitors: effect on calcium mobilization. shares compounds with ANO1 block. TMEM16A/YFP HEK293, Fluo4 calcium mobilization. calcium response (% of ionomycin), % at 10 µM. 2% of 2,300 active;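 active = duplicate-averaged calcium signal over 20% of the ionomycin maximum, relative to buffer baseline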;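 note: each well's signal is peak minus trough fluorescence divided by its pre-addition baseline; 0% = buffer wells and 100% = ionomycin wells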
YFP-HEK293 quench = counter-screen for TMEM16A inhibitors: effect in parental YFP-HEK293 cells | shares compounds with ANO1 block | iodide YFP quench, ionomycin | YFP ratio F(max-min)/F0 at 10 µM | 2,300 tested, under 10 active | AID 652233;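 active = yellow fluorescent protein signal ratio exceeding the buffer control mean by over 5 SD of those controls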;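 note: ratio is mean of duplicate wells from kinetic YFP trace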
ClC-1 inh = blocks the rat ClC-1 voltage-dependent chloride channel; ratio percent, % at 10 µM; AID 652236; 2,300 tested, under 10 active; shares compounds with ANO1 block; CHO ClC-1-YFP, iodide influx fluorescence quench; iodide control reads 0, buffer control 100;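 active = duplicate-mean ratio percent above the mean of iodide-only control wells, which defines zero, plus 5 of their SD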;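 note: higher percent means stronger block of ClC-1 iodide influx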
* hit, by the source's call; i = inactive; . = no result shown.

SMILES | ANO1 block | Rce1 inhib | CHT block | CHT PAM | TMEM16A act | Kir21 inh | TMEM16A reconf | HEK293 Ca mobil | YFP-HEK293 quench | ClC-1 inh
Cc1nc(C)c(-c2csc(Nc3ccc(F)cc3)n2)s1 | 25* | i | i | i | i | -0.07 | 21%* | i | -1 | -6
Cn1c2c(c(=O)n(C)c1=O)C(C(F)(F)F)(C(F)(F)F)N=C(c1ccc(Cl)cc1)N2 | 100* | i | i | i | i | -1.6 | 42%* | i | -1 | -32
CCN(Cc1ccccc1)C(c1ccc(C)cc1)c1nnnn1C(C)(C)CC (configuration not stated) | 100* | i | i | i | i | 0.01 | i | i | -1.5 | 0
CC(=O)Nc1ccc(/C=N/N2C(=O)NC(C)(c3ccc(OC(F)F)cc3)C2=O)cc1 (configuration not stated) | 100* | i | i | i | -13* | 0.93 | 93%* | i | -0.96 | -6
COc1ccccc1NC(=O)C(C)OC(=O)C1COc2ccccc2O1 (configuration not stated) | . | . | . | . | i | . | . | . | . | .
CCn1c(SCC(=O)c2ccc3c(c2)OCCO3)nnc1C(C)C | i | . | i | i | i | . | i | i | -1 | -8
COC(=O)C1=CN(Cc2ccccc2)C=C(C(=O)OC)C1c1cc(F)ccc1F | i | i | i | i | i | -0.07 | i | i | -1.1 | -6
c1ccc(CNc2nc(-c3ccccc3)nc3ccccc23)cc1 | i | i | i | i | i | -0.99 | . | . | . | .
Cc1ccc(-c2nc3cccnc3o2)cc1NC(=O)COc1ccc(C(C)(C)C)cc1 | 25* | i | i | i | i | 0 | i | 21%* | -1 | -18
O=C(CN1CCC(NC(=O)C2CC2)CC1)Nc1cccc(F)c1 | i | i | i | i | i | 0.64 | . | . | . | .
CCc1ccc(C(C)NC(=O)Cn2cnc3c(=O)n(C)c(=O)n(C)c32)cc1 (configuration not stated) | 25* | i | i | i | i | 1 | i | i | -0.88 | -2
Cc1[nH]c(N=Nc2ccccc2)nc1N=Nc1ccccc1 | 100* | i | i | i | i | 0.88 | i | i | -1 | -8
O=C(COc1ccccc1Cl)N1CCNC1=O | . | . | . | . | i | . | . | . | . | .
Fc1ccc(-c2csc(N3CCC(c4ccccc4)C3)n2)cc1 (configuration not stated) | 100* | i | i | i | i | -1.1 | i | i | -0.87 | -10
CC(=O)c1ccc(NS(=O)(=O)c2ccc(CC(C)C)cc2)cc1 | 100* | i | i | i | i | 1.9 | 54%* | i | -1.1 | -6
Cn1c(Cc2ccccc2)nnc1SCC(=O)NC1CCCC1 | 100* | i | i | i | i | -0.95 | i | i | -1.1 | -14
Cc1ccc2nc(N/C(=N/S(=O)(=O)c3ccc(F)cc3F)c3ccccc3)sc2c1 | i | i | i | i | i | 0 | . | . | . | .
CC1CCCN(C(=O)Cn2nnc(-c3ccc(N(C)C)cc3)n2)C1 (configuration not stated) | i | i | i | i | i | -0.68 | . | . | . | .
COc1ccc(OC)c(C(=O)c2coc3ccc(O)cc23)c1 | 25* | i | i | i | i | -3 | i | i | -0.84 | -2
Cc1cc2n(n1)C(c1cn(-c3ccccc3)nc1C)Nc1c(C)cccc1-2 (configuration not stated) | i | i | i | i | i | 0.02 | i | i | -1.4 | -5
Cc1ccc(C(=O)CSc2nnc(COc3cccc(C)c3)o2)cc1 | 100* | i | i | i | i | 1.2 | i | i | -1.1 | -12
COc1ccc(-c2cn(Cc3ccc(C(=O)c4ccccc4)cc3)nn2)cc1 | 25* | i | i | i | . | -0.24 | 27%* | i | -0.86 | -16
O=C(Nc1ccc(Br)cc1)c1ccc(F)c(S(=O)(=O)N2CCN(c3ccccn3)CC2)c1 | 25* | i | i | i | i | 1.6 | i | i | -1.1 | -16
Cc1cc(C)n(CC(=O)c2ccccc2)c(=O)c1C#N | 100* | i | i | i | i | 1.7 | i | i | -0.9 | -8
Cc1cc(N2CCC(C)CC2)nc(NCc2ccccc2)n1 | 100* | i | i | i | i | -13* | i | i | -1.3 | -20
SMILES | ANO1 block | Rce1 inhib | CHT block | CHT PAM | TMEM16A act | Kir21 inh | TMEM16A reconf | HEK293 Ca mobil | YFP-HEK293 quench | ClC-1 inh
O=C(/C=C/c1cccs1)Nc1ccncc1 | i | i | i | i | i | -0.06 | . | . | . | .
CC1CCCN(C(=O)C(C)Sc2nc(-c3ccccc3)cc(C(F)(F)F)n2)C1 (configuration not stated) | 100* | i | i | i | i | -0.15 | i | i | -1.1 | -16
Cn1nnnc1SCc1nnc(-c2ccccc2Br)o1 | i | i | i | i | i | 0.24 | . | . | . | .
Cc1cc(C)nc(NS(=O)(=O)c2ccc(NC(=O)c3cccs3)cc2)n1 | i | i | i | i | i | 0.14 | . | . | . | .
COc1ccc(NC(=O)c2cnc3sccn3c2=O)cc1 | 100* | i | i | i | i | 0.38 | i | i | -1 | -7
Cc1c(C(C)C[C@H](C)O)oc(=O)c2c1Oc1c(C)c(C(C)C[C@H](C)O)oc(=O)c1C2 (some centres not stated) | . | . | . | . | i | . | . | . | . | .
CC(Oc1cccc(Cl)c1)C(=O)Nc1ccc(N2CCOCC2)cc1N1CCOCC1 (configuration not stated) | 25* | i | i | i | i | 1.3 | i | i | -1 | -8
CCCc1ccc(Oc2c(-c3ccc(O)c(C)c3O)n[nH]c2C)cc1 | 100* | i | i | i | i | -1.5 | i | i | -1.2 | -7
Cn1c(=O)c2c(ncn2CC(O)CNc2cccc(Cl)c2)n(C)c1=O (configuration not stated) | i | i | i | i | i | 0.28 | . | . | . | .
Cc1ccc(S(=O)(=O)N2CCCC2)cc1C(=O)N1CCN(Cc2ccccc2)CC1 | i | . | i | i | i | -1 | . | . | . | .
CC(Sc1n[nH]c(-c2ccccc2)n1)C(=O)c1c(N)n(C)c(=O)n(C)c1=O (configuration not stated) | i | i | i | i | i | 1.4 | . | . | . | .
